Data published in PubChem BioAssay AID777 (Sanford-Burnham Center for Chemical Genomics, 2007).
The campaign covered roughly 96,000 compounds. About 19,000 (20%) were called active.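 Rule for the calls: active = blocking of liver enzyme CYP2C9 beyond about 50% at 5 µM (limit read from the data); inactive = the rest.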 Not all results are given here.

target: Cytochrome P450 2C9 (Homo sapiens) (UniProt P11712); test: blockers of cytochrome P450 2C9 activity – biochemical, luminescence, ADME assay, primary screen (AID 777); conditions: CYP2C9 Supersomes, luciferin-H conversion, at 5 µM, hits give high values
Sequence (P11712 whole entry, looked up): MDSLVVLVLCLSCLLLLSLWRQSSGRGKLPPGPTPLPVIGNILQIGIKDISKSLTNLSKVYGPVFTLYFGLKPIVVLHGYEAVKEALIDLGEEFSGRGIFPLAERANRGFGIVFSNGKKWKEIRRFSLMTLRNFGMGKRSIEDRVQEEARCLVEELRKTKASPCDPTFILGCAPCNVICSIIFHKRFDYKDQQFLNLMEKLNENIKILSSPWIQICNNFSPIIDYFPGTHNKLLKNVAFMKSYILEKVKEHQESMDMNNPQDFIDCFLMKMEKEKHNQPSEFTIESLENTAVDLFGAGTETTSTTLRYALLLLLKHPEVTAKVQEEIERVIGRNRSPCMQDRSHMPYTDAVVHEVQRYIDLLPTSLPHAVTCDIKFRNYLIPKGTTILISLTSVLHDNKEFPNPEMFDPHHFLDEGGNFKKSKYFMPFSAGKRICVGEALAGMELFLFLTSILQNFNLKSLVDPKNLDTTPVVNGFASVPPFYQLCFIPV

inhibition, active:
Cc1ccc(/C=N/NC(=O)C(NC(=O)c2ccccc2)c2n[nH]c(=O)c3ccccc23)cc1 (stereo not drawn) 56.5%
Cc1ccc2cc(CCNC(=O)c3c(-c4ccccc4Cl)noc3C)c(=O)[nH]c2c1 93.8%
Cc1ccc(S(=O)(=O)Nc2ccc3ncccc3c2)cc1 84.1%
COc1ccc(NC(=O)/C(Cl)=C(/Cl)S(=O)Cc2ccc(C)cc2)cn1 (stereo not drawn) 52.9%
CC(C)C(=O)Nc1cccc(NC(=S)NC(=O)C(c2ccccc2)c2ccccc2)c1 98.8%
N#CC(=C1SC=CS1)c1nc(-c2ccccc2)cs1 52.9%
Cc1ccc(CCN2CC(C(=O)O)CC2=O)cc1 (stereo not drawn) 53.7%
CSc1nc(C)cc(SC(C(C)=O)C(=O)Nc2ccccc2)n1 (stereo not drawn) 65.3%
CCOC(=O)CSC1=C(C#N)C(c2sccc2C)CC(=O)N1 (stereo not drawn) 54.8%
C=CCn1c(SCc2c(C(=O)OC)sc(N)c2C(=O)OC)nnc1-c1ccc(Cl)cc1 79%
O=C(c1ccco1)N1CCN(C(=O)C2c3ccccc3Oc3ccccc32)CC1 58.3%

inhibition, inactive:
COC(=O)c1sccc1NC(=O)c1csc2c1CCCC2 13.7%
CCC(=O)Nc1ccccc1C(=O)N1CCN(Cc2ccccc2)CC1 15.3%
Cc1cccc(NC(=O)c2ccc3ccccc3n2)n1 -0.8%
CCN1C(=O)CS/C1=N\c1nccs1 17.8%
O=C(NCCCN1CCN(C2CCCCC2)CC1)Nc1ccccc1C(F)(F)F 0.7%
O=C(CCC(=O)OCC(F)(F)C(F)F)NCc1ccccc1 4.8%
O=C(CSCc1c(Cl)cccc1Cl)NN1C(=O)c2ccccc2C1=O 34.3%
CCOC(=O)c1ccc(N2C(=O)CC(N(C)Cc3ccccc3)C2=O)cc1 (stereo not drawn) -9.5%
COc1cccc(CNc2nc3nc4c(c(=O)n3[nH]2)CCC4)c1 15.1%
Cc1ccc(/C=N\n2c(-c3ccccc3)n[nH]c2=S)s1 13.6%
FC(F)(F)c1ccc2nnc(-c3c(Cl)cccc3Cl)n2c1 25.7%
CC1CCCC(C)N1C(=O)CN1CCN(c2nc(-c3ccc(F)cc3)cs2)CC1 (stereo not drawn) 1.8%
C=CCN(c1ccc(C(N)=O)cc1)S(C)(=O)=O -10.7%
CCC(C)NC(=O)C1CCC(=O)N1Cc1ccc(C)cc1 (stereo not drawn) 3.2%
COC(=O)c1cc(OC)c(OC)cc1NC(=O)CSc1ccc(C)cc1 21.1%
Cn1cccc1C(=O)NC(=O)COC(=O)Cc1coc2ccc3ccccc3c12 -91.7%
C=CCC(NCCCO)c1cccc(OC)c1OC (stereo not drawn) -26.1%
O=C1c2cccnc2C(=O)N1Cc1cccs1 11.6%
O=C(N1CCOCC1)N(Cc1ccccc1)c1ccccn1 8.5%
CC(C)(CNC(=O)c1cc(=O)[nH]c2ccccc12)N1CCOCC1 8%
Cc1ccc(O)c(CNc2nc3ccccc3n2C)c1 21.9%
CC(=O)Oc1ccc2c(C)c(CC(C)O)c(=O)oc2c1 (stereo not drawn) -16%
O=C1Nc2ccccc2C12Nc1ccccc1S2 (stereo not drawn) 37.5%
CC(=O)NS(=O)(=O)c1ccc(NC(=O)/C=C/c2ccccc2Cl)cc1 12.7%
CCC(C)Sc1nc2c(c(=O)[nH]c(=O)n2C)n1CC(O)COc1cccc2ccccc12 (stereo not drawn) 24%
CN(CC(=O)NC1CCCCC1)S(=O)(=O)c1ccc(Br)s1 -17.7%
O=C(Nc1ccccc1N1CCCCC1)c1cccc(F)c1 1.2%
Fc1ccccc1/C=C1\CCCC2=C1Nc1ncnn1C2c1ccccc1F (stereo not drawn) 43.9%
Cc1ccc(C(=O)N2CCN(C(=O)N3CCOCC3)CC2)cc1 11.5%
O=C(CN1C(=O)C2C3C=CC(C3)C2C1=O)NCCc1ccccc1Cl (stereo not drawn) 17.1%
COC(=O)C1=C(C)Nc2ncnn2C1c1cccnc1 (stereo not drawn) -19.5%
COc1ccc(-c2nc(CS(=O)CC(=O)N3CCc4ccccc4C3)c(C)o2)cc1 (stereo not drawn) 40.4%
COc1ccc(N/N=C2/CCCCC2=O)cc1 -10.8%
O=C(CCCOc1ccccc1)NCc1ccco1 18.1%
CCOC(=O)N1CCN(C(=O)c2n[nH]c(=O)c3ccccc23)CC1 -4.2%
COc1ccc(OCC(=O)OCCN(C)C)cc1 -12.1%
COc1ccc2c(CC(=O)Nc3nnc(C4CC4)s3)coc2c1 24.7%
COc1ccc(N2CC(C)Cn3c2nc2c3c(=O)n(Cc3ccccc3F)c(=O)n2C)c(OC)c1 (stereo not drawn) -4.7%
CC(C)c1cc(C(=O)O)n[nH]1 1.1%
COc1ccc(C(=O)Nc2nncs2)c(OC)c1 -1.4%
Cc1cc2cc(CN(Cc3cccs3)Cc3nnnn3CC3CCCO3)c(=O)[nH]c2cc1C (stereo not drawn) -32.2%
CCOC(=O)c1cc2c(n(-c3ccc(C)cc3)c1=O)CCCC2=O 12%
C/C(=N\NC(=O)Cc1ccc(Cl)cc1)c1ccccn1 32.4%
CC(=O)c1cccc(S(=O)(=O)N2CCC(n3nnc4cc(F)ccc43)CC2)c1 -31%
O=C(CC1CCCCC1)Nc1c2c(nn1-c1ccc(F)cc1)CS(=O)(=O)C2 -6.5%
CC(C)C(C(=O)NC1CCCCC1)N(CC1CCCO1)C(=O)CNS(=O)(=O)c1ccc(F)cc1 (stereo not drawn) -3.2%
CCOC(=O)C1(S(=O)(=O)c2ccccc2)CCN(Cc2ccccc2)CC1 8.3%
COC(=O)c1ccc(CSc2nncn2C)cc1 21.6%
CCCOc1ccc(N2C(=O)CC(N(CCc3ccc(S(N)(=O)=O)cc3)C(C)=O)C2=O)cc1 (stereo not drawn) -11.4%
CCOCCCNC(=O)C(NC(=O)CNC(=O)c1ccccc1)c1ccc(C)cc1 (stereo not drawn) -22.9%
CC1CN(C(=O)c2ccc3c(c2)OCO3)OC(c2ccccc2)O1 (stereo not drawn) 35%
CC(C)c1ccc(C(=O)NCCCc2ccccc2)cc1 37.2%
